Experimental findings from PubChem BioAssay (NCI) are described below.

Test in all cases: NCI-60 one-dose screen, 48 h (100 = growth as untreated, 0 = no growth, -100 = all killed)
Common to all, as to settings: 10 µM

Assay [1] deals with NCI-H23 lung.
The subject of assay [2] is NCI-H226 lung.
The subject of assay [3] is HOP-62 NSCLC.
The subject of assay [4] is NCI-H460 lung.
Assay [5] concerns HOP-92 NSCLC.
The test system of assay [6] is A549/ATCC NSCLC.
Assay [7] deals with 786-0 renal.
Assay [8] deals with COLO 205 colon.
Assay [9] has as its system DU-145 prostate.
Assay [10] deals with K-562 leukemia.
The test system of assay [11] is MDA-MB-231 breast.
In assay [12] the test system is RXF 393 renal.
Assay [13] relates to SF-268 CNS.
For assay [14], the system named is SF-295 CNS.
For assay [15], the system named is SF-539 CNS.
The subject of assay [16] is UACC-257 melanoma.
Assay [17] has as its system M14 melanoma.
The subject of assay [18] is NCI-H522 lung.
The subject of assay [19] is MALME-3M melanoma.

The panel holds about 83,000 compounds, 20% with a hit somewhere; the sample as a whole holds those more often.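 The test compound was applied at a single concentration to cells in 96-well plates for 48 hours, and percent growth was recorded.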 A number with no mark means an inactive call. Active and inactive are the calls of the source. How the source made its calls: active means growth percent below 10; inactive means the rest.

Regarding `COc1cc(N)c2ncccc2c1SC`, the growth in assay [1] was 93.6%; in assay [2], 106%; in [3], 107%; in assay [4], 105%; in [5], 94.6%; in assay [6], 99.5%. For the same compound, the growth in [7] was 116%; in [8], 100%; in assay [9] it was 104%; in assay [10], 122%; in assay [11], 95.1%; in [12], 121%. Besides, the growth in assay [13] was 91.2%; in assay [14], 109%; in assay [15], 114%; in assay [16] it was 98.3%; in assay [17], 104%.
For `C#CC(C)(O)[C@@H]1C[C@H](CC(=O)O)C1(C)C` (some centres undefined), the growth in assay [1] is 98%; in assay [2], 111%; in [3], 112%; in assay [4] it was 116%; in assay [5] it was 114%; in assay [6], 113%. In addition, the growth was 110% in assay [7]; 122% in assay [8]; 112% in [9]; 118% in assay [10]; 113% in [11]; 134% in [12]. The growth was 105% in [13]; 103% in assay [14]; 99.7% in assay [15]; 105% in assay [16]; 105% in [17].
With `CC(=O)COc1ccc(Cl)cc1Cl`, the growth in [1] is 106%; in [2], 93%; in assay [3], 110%; in assay [4] it was 110%; in assay [5], 91%; in assay [18] it was 107%. The growth in assay [6] is 107%; in assay [7], 103%; in assay [8], 114%; in [9], 106%; in assay [11] it was 105%; in assay [12] it was 107%. Besides, the growth is 109% in assay [13]; 103% in assay [14]; 114% in assay [15]; 112% in assay [16]; 110% in assay [17].
For the compound `O=C(COc1cccc(/C=C2\CSc3ccc(Cl)cc3C2=O)c1)c1ccc(Cl)cc1`, the growth in assay [1] is 75.1%; in assay [2], 84.3%; in assay [3] it was 83.6%; in assay [4], 91.3%; in assay [5], 15.6%; in [18], 36.8%. The growth in assay [7] is 94.6%; in assay [8], 115%; in assay [10] it was 17.3%; in assay [11], 32%; in assay [13] it was 88.2%; in [14], 81.2%. Besides, the growth was 80.3% in assay [15], 84.6% in assay [16] and 94.7% in [17].
Regarding `COc1ccc2c(c1)CC=C1[C@@H]2CC[C@]2(C)C(=O)/C(=N/O)C[C@@H]12`, the growth is 102% in [1]; 87.6% in assay [2]; 88.5% in assay [3]; 101% in [4]; 96.5% in [5]; 102% in assay [18]. The growth in assay [6] is 99.4%; in assay [7], 90.3%; in [8], 103%; in [9] it was 96.6%; in assay [11] it was 86.9%; in [12] it was 64%. The growth in assay [13] is 76.4%; in [14] it was 74.9%; in assay [15], 98.7%; in assay [16], 118%; in assay [17], 94.3%.
Take `CC(=O)OC1CC2C(C)(C)CCC[C@]2(C)C2=C1C(O)=C(C(C)C)C(=O)C2=O` (some centres undefined): the growth is 9.91% (active) in [1]; -71.1% (active) in [2]; -40.3% (active) in assay [3]; -39.8% (active) in assay [4]; -79.2% (active) in assay [5]; 58.6% in [18]. In addition, the growth in assay [6] was 6.64% (active); in assay [7], -3.43% (active); in assay [8], -38.5% (active); in assay [9], -62.7% (active); in [11], -17.8% (active); in assay [12] it was -59.8% (active). Moreover, the growth was 15.7% in [13]; -53.1% (active) in assay [14]; -7.95% (active) in assay [15]; -12% (active) in assay [16]; -43% (active) in [17].
As for `O=C1/C=C/[C@@H](O)[C@@H]2C[C@@H](O)C[C@H]2/C=C/CCC[C@H](CCc2ccc(NC(=S)Nc3ccc4c(c3)C(=O)OC43c4ccc(O)cc4Oc4cc(O)ccc43)cc2)O1`, the growth is 4.65% (active) in assay [1]; 17.4% in assay [2]; 25% in assay [3]; 15.4% in [4]; -4.85% (active) in [5]; -31% (active) in assay [18]. In addition, the growth in assay [6] is 17.3%; in assay [9], 17.4%; in [10] it was 13.5%; in assay [19], -1.26% (active); in assay [11], -88.7% (active); in [12] it was -30.2% (active). Moreover, the growth in assay [13] is 12.8%; in assay [14], 22.2%; in [15], 29.4%; in assay [16], 0.525% (active); in assay [17], 10.9%.
For the compound `Cc1cc(SCc2ccccc2)nc(N)n1`, the growth in assay [1] was 97.3%; in [2] it was 115%; in assay [3] it was 105%; in [4], 111%; in [5], 85.2%; in assay [6] it was 105%. Further, the growth in assay [7] is 79.1%; in [8] it was 127%; in assay [9], 104%; in assay [10], 105%; in [19] it was -0.674% (active); in assay [11], 107%. Moreover, the growth in assay [12] was 124%; in assay [13] it was 100%; in assay [14] it was 102%; in [16] it was 125%; in assay [17], 115%.
Take `COc1ccccc1/C=N\N/C(N)=N\N=C\c1ccccc1OC`: the growth in assay [1] was 26.8%; in assay [2], 48.5%; in assay [3] it was -24.8% (active); in assay [4] it was 2.85% (active); in assay [5] it was 48.9%; in [18], 4.02% (active). Further, the growth is 7.99% (active) in [7]; -10.9% (active) in assay [8]; 2.34% (active) in assay [10]; 21.7% in [11]; 41.4% in assay [13]; 5.03% (active) in assay [14]. Besides, the growth in [15] is -35.5% (active); in [16], 46.3%; in assay [17], -3.67% (active).
On to `CN(C)c1ccc(/C=N/NC(=O)c2ccccc2Nc2cccc(C(F)(F)F)c2)cc1`, for which the growth in [1] was 91.2%; in assay [2], 101%; in assay [3], 79.6%; in assay [4] it was 96.3%; in assay [5] it was 73%; in [18] it was 83.2%. Also, the growth in assay [7] is 90.1%; in assay [8], 111%; in assay [10] it was 77.8%; in assay [11], 70.9%; in assay [13] it was 93.7%; in assay [14], 111%. The growth in assay [15] was 105%; in assay [16] it was 101%; in assay [17], 105%.
